Bioassay records (PubChem BioAssay)
Most compounds without a hit are left out; they make up all but 3.7% or so of the library.
ClpP mod: qHTS Assay for Activators of ClpP. ATP-dependent Clp protease proteolytic subunit (Bacillus subtilis (strain 168)), P80244. purified B. subtilis ClpP, FRET peptide cleavage, 20 min. Potency, µM (doses to about 57.5 µM), inactives show top-dose activity change, negative = active. 340,000 compounds, 1.9% hits; active = well fitted falling curve with a large enough effect; inconclusive = small, poorly fitted or top-dose-only effect; inactive = no such curve, though single readings can be large or run the other way; note: potency is the fitted concentration of half-maximal effect; the source files actives as falling curves though it sought activators and does not explain the sign; nearly all actives have a fitted effect of over 65% in size
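Buffer: 100 mM Tris/HCl pH8, 100 mM KCl, 0.05% low protease BSA, 2.5% glycerol, 0.01% Tween-20. ClpP 10 microg/mL final; 20 min RT; delta FRET normalized to ADEP and DMSO controls.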
A549 viability: Nrf2 qHTS screen for inhibitors: counterscreen for cytotoxicity; Potency, µM (titrated, usually from 46 µM), for the others: at the top dose activity change, negative = cytotoxicity, usual class: inhibitors; 390,000 compounds, 0.16% hits; A549 ARE-Fluc cells, CellTiter-Fluor viability, 18-24 h; note: potency is the fitted concentration of half-maximal effect; % is set by controls: 0 for no effect and ±100 for the full control effect
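Cytotoxicity counterscreen: CellTiter-Fluor fluorescence was measured in A549 ARE_Fluc cells after 18-24 h of compound exposure in a concentration series. The subsequent BugLite luminescent read reports ARE-luciferase activity.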
IL-2 act: qHTS of IL-2 Activators | IL-2 activation reporter assay, cell-based qHTS; stimulated with anti-CD3/CD4/CD28 beads; in transgenic mouse T cells | activation, % (series mostly up to about 46 µM) | 360,000 compounds, 0.065% hits | AID 652025, 2013; in the data active = activation above about 50%; inconclusive = mostly about 30% to 49%; note: 0% is about no effect
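Unstimulated transgenic mouse T cells preincubated 60 min with compound, then stimulated with anti-CD3/anti-CD4-coated beads plus anti-CD28 for 18 h at 37 degrees C. IL-2 response read as EGFP and DsRed fluorescence by plate cytometry.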
miR-21 reporter: qHTS Assay for Modulators of miRNAs and/orActivators of miR-21. Potency, µM (highest dose often 38.3 µM), for inactives: top-dose activity change, positive = activation, most hits filed as activators. HeLa miR-21 FLuc reporter, luciferase, 48 h. 340,000 tested, under 10 active;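 note: % of control where 0% means no effect; miR-21 action dims this reporter so a rising signal means less miR-21 action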
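HeLa miR-21-FLuc reporter line, endogenous miR-21; 2000 cells/well in DMEM/10% FBS; compound titration up to ~40uM final, 48 h, 37 degree Celsius; luciferase detection reagent, 15 min lysis, CCD luminescence.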
Nrf2 activator: qHTS of Nrf2 Activators | AREc32 ARE-luciferase reporter (MCF7-derived line), luminescence, 24 h | Potency, µM (series often up to 46.1 µM), inactives show at the top dose activation, actives largely listed as activators | 410,000 compounds, 0.31% hits | AID 624171, 2012; note: potency is the fitted concentration of half-maximal effect; % of control where 0% means no effect; nearly all actives have a fitted effect of over 65% in size
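Each well held 1000 AREc32 cells, which were incubated with compound for 24 hr at 37 deg C after overnight attachment, and ARE reporter activity was quantified by firefly luciferase luminescence.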
Nrf2 inh: Nrf2 qHTS screen for inhibitors; 360,000 compounds, 2.1% hits; A549 ARE-Fluc reporter, luciferase luminescence, 18-24 h; Potency, µM (titrated, usually from 46 µM), without a hit: at the highest dose activity change, negative = inhibition, hits mostly inhibitors; note: potency is the fitted concentration of half-maximal effect; % is set by controls: 0 for no effect and ±100 for the full control effect; nearly all actives have a fitted effect of over 60% in size
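A549 ARE_Fluc cells (5000/well, 5% FBS OPTI-MEM) pre-incubated 2 h, then treated with compounds 18-24 h at 37C/5% CO2 in concentration-response. CellTiter-Fluor viability read first; BugLite luciferase luminescence after 15 min at room temperature gives Nrf2 activity.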
* marks the source's active call; other numbers are inactive results; ? = inconclusive; / = not tested or not shown; [ ] = dose if it differs, or a comment. Unless noted, calls come from the whole dose curve; as a rule, active = well fitted curve in the direction sought with a large enough effect; inconclusive = small, poorly fitted or top-dose-only effect, or another doubt; inactive = no such curve, though single readings can be large; an effect the other way counts as inactive or inconclusive.

SMILES | ClpP mod | A549 viability | IL-2 act | miR-21 reporter | Nrf2 activator | Nrf2 inh
COc1cc2c(cc1OC)C1=NC(=O)CN1C(SCc1ccccc1)=N2 | 22.4µM* | -10.1% | -1.9 | -0.9% | -0.1% | ?
CCCn1nc([N+](=O)[O-])c(C(C#N)c2nc3ccccc3s2)c(Cl)c1=O (stereo not drawn) | -1.9% | 13µM* | -0.4 | ? | ? | ?
Cc1nc(N2CCCCC2)sc1C(=O)c1ccc(SCCO)c([N+](=O)[O-])c1 | / | ? | -7.5 | 2.8% | 4.3% | 20.6µM*
COc1ccc(N2C(=O)C(Cl)=C(Nc3ccccc3O)C2=O)cc1 | 31.6µM* | -17.7% | -0.1 | -26.0% | ? | -9.5%
COc1ccc(/C=C/C(O)=C2/C(=O)N(C)C3(C)CC2c2ccccc2O3)cc1 (stereo not drawn) | ? | ? | 8.5 | -5.0% | 1.1% | 29.1µM*
COc1ccccc1-c1nnc(SCCOc2ccccc2C)o1 | -26.2% | 6.6% | / | -16.7% | 0.0% | -5.4%
CCc1cccc(-n2nnc(-c3nsc(NC(=O)c4cccc(OC)c4)n3)c2C)c1 | -5.5% | -6.5% | / | 4.0% | 3.4% | ?
N#Cc1c(-c2ccccc2)cc(-c2ccc3c(c2)OCO3)[nH]c1=O | 17.8µM* | -2.6% | -3.2 | / | -0.2% | 3.2%
Cc1nc2ccc(S(=O)(=O)NC(CC(C)C)C(=O)N3CCN(c4ccc(F)cc4)CC3)cc2s1 (stereo not drawn) | -19.7% | 5.2% | / | 20.4% | 1.7% | -8.7%
COc1ccc(-c2noc(N3CCC(C(=O)Nc4ccc(C)c(F)c4)CC3)n2)cc1OC | 6.9% | -13.0% | / | -11.6% | 1.1% | 5.4%[9.27 µM]
COCCn1c(SCC(=O)Nc2ccc(F)c(Cl)c2)nc2c(oc3ccccc32)c1=O | -16.9% | -8.4% | / | -14.1% | -0.5% | ?
C=CCn1c(SCCOc2ccc(OC)cc2)nnc1C(C)NC(=O)Cc1ccc(OC)cc1 (stereo not drawn) | -1.3% | -12.1% | -1.6 | 3.2% | 0.5% | 23.1µM*
CCOC(=O)c1c(NC(=O)CCCOc2ccc(C(C)(C)C)cc2)sc2c1CCC2 | -3.4% | 4.8% | / | -0.9% | 0.0% | -3.2%
Cc1cccc(N2CCN(S(=O)(=O)c3ccc4[nH]c(=O)ccc4c3)CC2)c1C | 0.6% | -25.1% | -2.8 | 5.7% | 0.9% | 18.4µM*
Clc1cccc(-n2ncc3c(NCCCn4ccnc4)ncnc32)c1 | -8.2% | 13.9% | / | -52.4% | 13.0% | /
O=C1CSC(c2cn(-c3ccccc3)nc2-c2cc3ccccc3oc2=O)N1Cc1ccccc1 (stereo not drawn) | 28.2µM* | -25.4% | -0.5 | 1.3% | 14.9% | ?
CCOc1ccc(CN(C)c2ccc(S(=O)(=O)N3CCN(C)CC3)cc2[N+](=O)[O-])cc1OC | 4.4% | -4.2% | -0.1 | / | 2.2% | 16.4µM*
Cc1cccc(C(=O)n2nc(-c3ccco3)nc2NCc2ccccc2)c1 | 0.6% | -1.3% | / | -28.6% | -1.0% | 18.6%
CCOC(=O)c1nn(-c2cccc(Cl)c2)c2nc(CC(C)C)c(C#N)c(=O)n12 | 180.8% | 2.2% | -2.4 | -0.7% | -0.5% | 3.2%
Fc1ccc(NC(=S)NNc2ncc(C(F)(F)F)cc2Cl)c(F)c1 | / | ? | -3.2 | ? | -0.6% | ?
CCCCCCOc1ccc(-c2nc3ccc(Br)cc3c(=O)o2)cc1 | 0.8% | -5.4% | / | -10.0% | -0.8% | -0.3%
CCN(c1ccc(OC)cc1)S(=O)(=O)c1ccc2[nH]c(=O)ccc2c1 | -1.3% | 3.4% | / | -16.2% | 0.8% | ?
CNC(=O)C1CCC(Cn2c(=O)c3sccc3n(Cc3ccc(F)cc3)c2=O)CC1 (stereo not drawn) | -1.2% | 11.3% | / | -1.1% | 0.8% | 8.7%
Cc1ccc(C(=O)c2oc3ccccc3c2NC(=O)c2cc(-c3ccccc3O)n[nH]2)cc1 | 7.2% | -0.9% | -0.6 | -7.9% | 4.3% | ?
COc1ccc(OC)c(-c2cc(C(=O)Nc3ccc(C)c(C)c3)no2)c1 | 4.4% | -3.3% | / | -39.9% | ? | 20.4%
SMILES | ClpP mod | A549 viability | IL-2 act | miR-21 reporter | Nrf2 activator | Nrf2 inh
O=C(CN1C(=O)CSc2ccc(S(=O)(=O)N3CCCC3)cc21)NCc1ccc(F)cc1Cl | -1.3% | -0.2% | / | -4.5% | 0.9% | /
O=C(Nc1ccc(F)cc1)N1CCN(c2nc3ccccc3s2)CC1 | -0.4% | -7.4% | 0.4 | 20.7% | 2.4% | 20.6µM*
O=C(CN1c2ccccc2Sc2ccccc21)NNC(=O)Nc1ccc(Cl)cc1 | -21.5% | ? | -1.1 | 21.4% | 7.7% | 18.4µM*
CC(=O)C(C)n1c(CN(C)Cc2ccccc2)nc2c1c(=O)n(C)c(=O)n2C (stereo not drawn) | / | -2.3% | -2.4 | -0.1% | 4.0% | ?
Cc1cc(N2CCC(C)CC2)nc2ccc(NC(=O)CCC(=O)N3CCN(c4ccccc4F)CC3)cc12 | 3.9% | -11.0% | / | 16.7% | 0.8% | -21.4%
CCN1C(=O)/C(=C/C=C2/SCCN2C)SC1=S | -1.7% | -18.0% | -0.8 | -65.9% | 2.6% | ?
Cc1ccc(S(=O)(=O)N2CCOCC2)cc1NC(=O)CNCc1ccc(Cl)cc1Cl | 0.0% | -0.4% | -0.7 | / | 0.0% | 13µM*
Cc1ccccc1OCCCCn1c(CCNC(=O)C(C)(C)C)nc2ccccc21 | 1.8% | -25.5% | / | 14.1% | 3.1% | 23.1µM*
COc1ccc(C(CNc2ncnc3sccc23)N(C)C)cc1OC (stereo not drawn) | / | -11.9% | -0.4 | -4.8% | 2.8% | 21.7%
CCC(C)(C)c1ccc(OCCCC[n+]2ccccc2)c(C(C)(C)CC)c1 | 1.2% | ? | -0.9 | ? | -3.3% | 23.1µM*
CCOc1ccc(C(C)NC(=O)CCC(=O)O)cc1 (stereo not drawn) | 28.2µM* | -4.8% | 0.2 | -4.0% | -0.4% | 5.4%
CCN(CC)c1ccc(S(=O)(=O)N2CCOCC2)cc1NC(=O)CNCc1cccc(Cl)c1 | -11.7% | ? | 1.0 | / | -0.5% | 25.9µM*
CCCCCn1c(=O)[nH]c2cc(C(=O)NC3CCN(Cc4ccccc4)CC3)ccc2c1=O | / | 1.1% | -2.7 | / | 2.3% | -13.4%
CC1CCCN(c2nc(-c3cccnc3)nc3scc(-c4ccccc4)c23)C1 (stereo not drawn) | 14.1µM* | -18.0% | -0.4 | -22.3% | 2.7% | -1.9%
CCOC(=O)c1c(-c2ccccc2)csc1NC(=O)CSc1nnc(C)s1 | -2.4% | -10.4% | 1.5 | 10.5% | 0.8% | 13µM*
COc1ccc(C2c3c(-c4ccccc4)n[nH]c3C(=O)N2c2ccc(C(=O)O)cc2)c(OC)c1 (stereo not drawn) | -1.2% | -4.5% | / | 2.4% | -1.5% | 1.4%
CCC(C)NC(=O)C1CCC(CNS(=O)(=O)c2ccc3c(c2)CC(C)N3C(C)=O)CC1 (stereo not drawn) | -0.2% | 8.8% | -0.5 | 0.2% | 0.3% | -2.2%
CC(=O)c1cccc(NC(=O)COC(=O)c2ccccc2OCc2cccc(Br)c2)c1 | -1.2% | / | / | / | / | /
O=[N+]([O-])c1ccc(N2CCCCC2)cc1SCCO | 1.9% | -4.3% | 1.0 | 4.1% | -0.9% | 4.8%
COc1ccccc1NC(=O)C(C)OC(=O)c1cc2ccccc2[nH]1 (stereo not drawn) | -15.9% | -0.2% | -1.0 | / | 8.9% | 20.6µM*
